Experimental findings from article PMC7862700, “An all-to-all approach to the identification of sequence-specific readers for epigenetic DNA modifications on cytosine” are described below.

Assay in all cases: DAPPL (digital affinity profiling via proximity ligation, sequencing); 10 mM Tris-HCl pH 7.5, 50 mM NaCl, 1 mM DTT, 4% glycerol, room temperature, 30 min; GST-TFs on glutathione beads, 16-mer random dsDNA library, 0.1% formaldehyde crosslink after washing; high values mean tight binding
One assay has as its target T1, FLI1 (Homo sapiens, UniProt Q01543 1-452).
T1 sequence: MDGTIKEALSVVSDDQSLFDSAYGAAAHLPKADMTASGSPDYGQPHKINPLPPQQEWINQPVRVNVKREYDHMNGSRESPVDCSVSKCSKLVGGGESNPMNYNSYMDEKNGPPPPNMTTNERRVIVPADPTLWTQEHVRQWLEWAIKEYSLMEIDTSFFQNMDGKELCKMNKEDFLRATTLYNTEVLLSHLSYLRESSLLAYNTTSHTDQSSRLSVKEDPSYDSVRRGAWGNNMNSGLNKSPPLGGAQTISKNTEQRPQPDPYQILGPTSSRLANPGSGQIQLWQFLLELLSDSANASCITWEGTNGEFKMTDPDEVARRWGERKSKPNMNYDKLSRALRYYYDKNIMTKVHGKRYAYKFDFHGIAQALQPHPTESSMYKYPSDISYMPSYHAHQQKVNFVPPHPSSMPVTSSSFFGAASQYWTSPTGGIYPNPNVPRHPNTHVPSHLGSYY
To be noted: protein: recombinant; tags: N-terminal GST; dsDNA, one strand shown. The gist of the method:
(§1)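 Human transcription factors were made in yeast as GST fusions, captured on glutathione beads and barcoded with DNA. With a tag-only sample included, the pool was incubated with 200 nmole of a random double-stranded 16-mer DNA library in Tris/NaCl/DTT/glycerol buffer at room temperature for 30 min, then crosslinked with 0.1% formaldehyde after washing, ligated by proximity, amplified and sequenced. For binding signal, each hexamer's read frequency for a factor is divided by its frequency for the tag-only sample.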

For a further assay, the target named is T2, ELK1 (Homo sapiens, UniProt P19419 1-428).
T2 sequence: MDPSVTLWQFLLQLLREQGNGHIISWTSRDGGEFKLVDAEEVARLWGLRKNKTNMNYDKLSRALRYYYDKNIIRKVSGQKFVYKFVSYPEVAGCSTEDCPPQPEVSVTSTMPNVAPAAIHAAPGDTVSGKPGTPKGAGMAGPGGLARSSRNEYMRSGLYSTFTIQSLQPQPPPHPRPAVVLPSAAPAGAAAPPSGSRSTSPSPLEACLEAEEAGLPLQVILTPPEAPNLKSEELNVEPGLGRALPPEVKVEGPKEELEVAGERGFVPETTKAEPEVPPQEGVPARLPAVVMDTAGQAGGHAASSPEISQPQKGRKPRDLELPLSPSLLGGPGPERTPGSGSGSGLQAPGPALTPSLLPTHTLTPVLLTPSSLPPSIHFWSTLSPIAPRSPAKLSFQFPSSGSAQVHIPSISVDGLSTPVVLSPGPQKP
To be noted: protein: recombinant; tags: N-terminal GST; dsDNA, one strand shown. In short, it runs like this:
as §1

In another assay the target is T3, GABPA (Homo sapiens, UniProt Q06546 1-454).
T3 sequence: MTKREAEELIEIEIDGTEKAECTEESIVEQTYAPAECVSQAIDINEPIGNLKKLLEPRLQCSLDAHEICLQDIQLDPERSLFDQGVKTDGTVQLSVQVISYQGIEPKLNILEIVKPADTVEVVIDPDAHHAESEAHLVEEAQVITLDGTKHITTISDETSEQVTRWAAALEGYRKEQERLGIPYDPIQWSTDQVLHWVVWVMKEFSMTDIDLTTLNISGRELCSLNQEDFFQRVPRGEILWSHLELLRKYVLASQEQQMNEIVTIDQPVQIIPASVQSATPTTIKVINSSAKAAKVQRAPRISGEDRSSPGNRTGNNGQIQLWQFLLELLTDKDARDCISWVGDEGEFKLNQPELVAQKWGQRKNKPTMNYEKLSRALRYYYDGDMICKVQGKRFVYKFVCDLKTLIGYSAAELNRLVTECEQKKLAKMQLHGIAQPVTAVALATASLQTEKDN
To be noted: protein: recombinant; tags: N-terminal GST; dsDNA, one strand shown. In short, it runs like this: as §1

A further assay concerns the target T4, ERG (Homo sapiens, UniProt P11308 1-479).
T4 sequence: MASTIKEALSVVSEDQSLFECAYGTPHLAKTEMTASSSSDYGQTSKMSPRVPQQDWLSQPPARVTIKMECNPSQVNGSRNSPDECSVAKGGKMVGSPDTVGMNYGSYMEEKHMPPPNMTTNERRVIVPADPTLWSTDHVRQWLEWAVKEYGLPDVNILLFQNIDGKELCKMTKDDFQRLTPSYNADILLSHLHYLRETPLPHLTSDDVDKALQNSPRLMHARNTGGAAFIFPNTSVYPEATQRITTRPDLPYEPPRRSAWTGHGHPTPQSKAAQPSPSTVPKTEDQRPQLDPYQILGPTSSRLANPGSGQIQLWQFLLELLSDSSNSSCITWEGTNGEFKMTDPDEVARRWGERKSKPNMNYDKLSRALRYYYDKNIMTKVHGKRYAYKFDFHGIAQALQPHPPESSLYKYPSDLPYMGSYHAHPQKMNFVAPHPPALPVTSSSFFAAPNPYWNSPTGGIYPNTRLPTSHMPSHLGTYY
To be noted: protein: recombinant; tags: N-terminal GST; dsDNA, one strand shown. In short, it runs like this: as §1

A further assay deals with ELF1 (Homo sapiens, UniProt P32519 1-619). To be noted: protein: recombinant; tags: N-terminal GST; dsDNA, one strand shown. The gist of the method:
as §1

A further assay deals with T5, EHF (Homo sapiens, UniProt Q9NZC4 1-300).
T5 sequence: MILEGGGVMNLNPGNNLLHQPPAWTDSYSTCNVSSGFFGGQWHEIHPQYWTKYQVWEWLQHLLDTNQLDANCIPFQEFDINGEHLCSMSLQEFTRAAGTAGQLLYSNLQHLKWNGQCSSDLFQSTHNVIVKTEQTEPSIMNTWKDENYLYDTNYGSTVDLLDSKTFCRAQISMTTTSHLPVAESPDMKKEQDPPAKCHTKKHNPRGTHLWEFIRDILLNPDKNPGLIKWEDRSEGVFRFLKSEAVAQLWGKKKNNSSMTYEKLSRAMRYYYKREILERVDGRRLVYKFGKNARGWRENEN
To be noted: protein: recombinant; tags: N-terminal GST; dsDNA, one strand shown. In short, it runs like this:
as §1

A further assay deals with SPI1 (Homo sapiens, UniProt P17947 1-270). To be noted: protein: recombinant; tags: N-terminal GST; dsDNA, one strand shown. In short, it runs like this:
as §1

Another assay addresses SPIB (Homo sapiens, UniProt Q01892 1-262). To be noted: protein: recombinant; tags: N-terminal GST; dsDNA, one strand shown. The gist of the method: as §1
The target of another assay is T6, ELK3 (Homo sapiens, UniProt P41970 1-407).
T6 sequence: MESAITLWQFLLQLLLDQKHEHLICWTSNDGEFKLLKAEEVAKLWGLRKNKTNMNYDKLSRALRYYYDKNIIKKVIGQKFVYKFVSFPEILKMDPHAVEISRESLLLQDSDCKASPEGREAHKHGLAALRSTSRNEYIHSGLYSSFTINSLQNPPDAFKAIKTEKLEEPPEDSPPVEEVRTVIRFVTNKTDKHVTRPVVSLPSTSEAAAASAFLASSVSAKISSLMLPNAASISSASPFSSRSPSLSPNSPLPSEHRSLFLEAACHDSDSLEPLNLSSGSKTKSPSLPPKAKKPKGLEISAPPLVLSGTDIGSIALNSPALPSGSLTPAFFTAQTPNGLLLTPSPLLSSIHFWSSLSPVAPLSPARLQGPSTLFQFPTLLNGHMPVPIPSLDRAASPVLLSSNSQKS
To be noted: protein: recombinant; tags: N-terminal GST; dsDNA, one strand shown. The gist of the method:
as §1

For another assay, the target named is T7, FEV (Homo sapiens, UniProt Q99581 1-238).
T7 sequence: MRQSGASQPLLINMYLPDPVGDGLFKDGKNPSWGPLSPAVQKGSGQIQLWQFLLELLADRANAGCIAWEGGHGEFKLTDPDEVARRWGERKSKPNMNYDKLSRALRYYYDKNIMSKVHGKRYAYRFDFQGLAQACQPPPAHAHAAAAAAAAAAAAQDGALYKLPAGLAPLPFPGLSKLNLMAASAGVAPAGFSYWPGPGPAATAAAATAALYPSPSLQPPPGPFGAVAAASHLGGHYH
To be noted: protein: recombinant; tags: N-terminal GST; dsDNA, one strand shown. In short, it runs like this:
as §1

The target of a further assay is ETV5 (Homo sapiens, UniProt P41161 1-510). To be noted: protein: recombinant; tags: N-terminal GST; dsDNA, one strand shown. In short, it runs like this:
as §1

A further assay has as its target HSF1 (Homo sapiens, UniProt Q00613 1-529). To be noted: protein: recombinant; tags: N-terminal GST; chain copies: 3; dsDNA, one strand shown. In short, it runs like this:
as §1

A further assay has as its target T8, SPIC (Homo sapiens, UniProt Q8N5J4 1-248).
T8 sequence: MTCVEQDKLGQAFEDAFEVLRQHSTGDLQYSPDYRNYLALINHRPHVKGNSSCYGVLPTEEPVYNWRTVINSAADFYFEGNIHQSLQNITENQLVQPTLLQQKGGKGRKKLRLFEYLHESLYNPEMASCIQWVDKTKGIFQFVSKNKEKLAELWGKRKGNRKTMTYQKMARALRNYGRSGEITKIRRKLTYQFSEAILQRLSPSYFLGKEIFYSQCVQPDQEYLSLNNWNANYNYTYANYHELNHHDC
To be noted: protein: recombinant; tags: N-terminal GST; dsDNA, one strand shown. In short, it runs like this:
as §1

The next assay deals with ELF4 (Homo sapiens, UniProt Q99607 1-663). To be noted: protein: recombinant; tags: N-terminal GST; dsDNA, one strand shown. In short, it runs like this:
as §1

The target in the next assay is T9, ELK4 (Homo sapiens, UniProt P28324-2 1-405).
T9 sequence: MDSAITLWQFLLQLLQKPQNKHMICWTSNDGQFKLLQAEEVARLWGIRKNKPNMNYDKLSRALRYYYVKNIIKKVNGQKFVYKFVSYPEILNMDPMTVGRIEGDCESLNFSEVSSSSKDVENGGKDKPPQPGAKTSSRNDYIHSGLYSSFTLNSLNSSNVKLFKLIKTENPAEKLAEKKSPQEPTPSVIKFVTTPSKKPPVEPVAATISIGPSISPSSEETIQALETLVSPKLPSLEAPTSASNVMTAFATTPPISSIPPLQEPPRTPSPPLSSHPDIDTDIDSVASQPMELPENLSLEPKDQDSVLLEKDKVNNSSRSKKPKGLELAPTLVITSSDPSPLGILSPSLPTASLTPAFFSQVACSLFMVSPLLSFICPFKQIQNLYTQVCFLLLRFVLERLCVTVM
To be noted: protein: recombinant; tags: N-terminal GST; dsDNA, one strand shown. In short, it runs like this: as §1

For a further assay, the target named is T10, ETV2 (Homo sapiens, UniProt O00321 1-342).
T10 sequence: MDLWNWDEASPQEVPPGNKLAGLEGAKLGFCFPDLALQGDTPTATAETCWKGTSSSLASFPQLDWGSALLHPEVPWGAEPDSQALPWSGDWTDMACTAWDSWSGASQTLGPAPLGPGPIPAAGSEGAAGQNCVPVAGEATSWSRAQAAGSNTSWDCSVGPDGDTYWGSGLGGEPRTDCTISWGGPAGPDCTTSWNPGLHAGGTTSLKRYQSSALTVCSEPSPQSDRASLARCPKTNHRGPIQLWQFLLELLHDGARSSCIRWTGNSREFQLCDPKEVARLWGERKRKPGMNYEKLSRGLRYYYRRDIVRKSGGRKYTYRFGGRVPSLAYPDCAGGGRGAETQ
To be noted: protein: recombinant; tags: N-terminal GST; dsDNA, one strand shown. In short, it runs like this:
as §1

The next assay addresses T11, ELF3 (Homo sapiens, UniProt P78545 1-371).
T11 sequence: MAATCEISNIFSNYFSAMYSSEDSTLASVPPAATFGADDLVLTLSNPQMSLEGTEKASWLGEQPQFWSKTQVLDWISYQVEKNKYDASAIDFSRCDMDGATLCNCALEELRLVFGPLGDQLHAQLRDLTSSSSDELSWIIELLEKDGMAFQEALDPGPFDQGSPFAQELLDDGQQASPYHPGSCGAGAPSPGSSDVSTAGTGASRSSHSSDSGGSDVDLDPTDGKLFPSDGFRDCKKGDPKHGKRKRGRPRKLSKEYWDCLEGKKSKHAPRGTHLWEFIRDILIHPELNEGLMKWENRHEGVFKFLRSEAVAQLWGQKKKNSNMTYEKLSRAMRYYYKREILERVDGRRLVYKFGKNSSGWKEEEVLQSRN
To be noted: protein: recombinant; tags: N-terminal GST; dsDNA, one strand shown. In short, it runs like this:
as §1

A further assay has as its target CRX (Homo sapiens, UniProt O43186 1-299). To be noted: protein: recombinant; tags: N-terminal GST; dsDNA, one strand shown. The gist of the method: as §1
For another assay, the target named is ETV1 (Homo sapiens, UniProt P50549 1-477). To be noted: protein: recombinant; tags: N-terminal GST; dsDNA, one strand shown. In short, it runs like this: as §1
Sequence of ETV1 (P50549 whole entry): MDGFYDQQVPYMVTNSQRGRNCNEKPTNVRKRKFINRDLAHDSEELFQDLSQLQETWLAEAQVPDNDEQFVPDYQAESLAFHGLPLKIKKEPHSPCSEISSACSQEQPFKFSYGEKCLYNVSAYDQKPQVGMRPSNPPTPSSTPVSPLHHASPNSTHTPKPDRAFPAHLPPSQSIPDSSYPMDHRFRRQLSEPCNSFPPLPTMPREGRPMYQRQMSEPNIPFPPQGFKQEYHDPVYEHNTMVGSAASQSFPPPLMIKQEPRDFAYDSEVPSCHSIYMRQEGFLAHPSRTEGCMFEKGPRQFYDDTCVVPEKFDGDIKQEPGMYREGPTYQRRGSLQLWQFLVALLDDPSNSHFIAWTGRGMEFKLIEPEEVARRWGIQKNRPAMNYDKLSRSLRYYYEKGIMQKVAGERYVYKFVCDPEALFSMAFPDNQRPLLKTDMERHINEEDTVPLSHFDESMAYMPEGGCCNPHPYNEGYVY

Sequence of ELF4 (Q99607 whole entry): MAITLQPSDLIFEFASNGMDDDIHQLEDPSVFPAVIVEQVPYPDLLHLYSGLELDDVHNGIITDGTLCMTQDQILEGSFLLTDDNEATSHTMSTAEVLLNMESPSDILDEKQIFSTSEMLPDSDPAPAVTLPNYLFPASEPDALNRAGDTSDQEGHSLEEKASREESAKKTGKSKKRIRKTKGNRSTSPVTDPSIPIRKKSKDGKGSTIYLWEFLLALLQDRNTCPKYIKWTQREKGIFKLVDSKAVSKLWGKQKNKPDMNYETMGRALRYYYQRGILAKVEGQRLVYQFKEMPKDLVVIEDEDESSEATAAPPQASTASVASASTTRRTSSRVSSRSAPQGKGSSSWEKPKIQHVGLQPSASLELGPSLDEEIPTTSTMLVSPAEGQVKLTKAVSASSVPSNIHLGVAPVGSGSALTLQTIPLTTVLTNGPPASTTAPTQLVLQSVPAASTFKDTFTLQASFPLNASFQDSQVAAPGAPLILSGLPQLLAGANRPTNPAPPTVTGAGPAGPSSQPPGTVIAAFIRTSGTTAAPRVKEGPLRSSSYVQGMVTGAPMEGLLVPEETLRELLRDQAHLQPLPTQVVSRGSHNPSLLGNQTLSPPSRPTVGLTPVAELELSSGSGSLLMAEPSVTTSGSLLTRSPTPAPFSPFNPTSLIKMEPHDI
Sequence of HSF1 (Q00613 whole entry): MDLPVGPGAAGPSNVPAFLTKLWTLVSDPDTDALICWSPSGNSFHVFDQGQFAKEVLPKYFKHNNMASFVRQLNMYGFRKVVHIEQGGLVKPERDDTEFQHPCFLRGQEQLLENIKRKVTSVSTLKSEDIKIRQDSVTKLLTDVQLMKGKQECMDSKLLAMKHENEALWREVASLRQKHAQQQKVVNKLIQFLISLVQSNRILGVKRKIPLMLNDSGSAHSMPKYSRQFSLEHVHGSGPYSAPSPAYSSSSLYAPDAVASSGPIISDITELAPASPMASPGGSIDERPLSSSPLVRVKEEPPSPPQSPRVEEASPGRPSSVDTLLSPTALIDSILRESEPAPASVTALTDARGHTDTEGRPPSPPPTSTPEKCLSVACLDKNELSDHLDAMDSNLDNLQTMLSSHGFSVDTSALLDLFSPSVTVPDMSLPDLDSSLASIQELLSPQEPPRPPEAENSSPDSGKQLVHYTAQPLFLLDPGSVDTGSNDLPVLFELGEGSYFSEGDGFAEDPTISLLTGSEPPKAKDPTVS
Sequence of ELF1 (P32519 whole entry): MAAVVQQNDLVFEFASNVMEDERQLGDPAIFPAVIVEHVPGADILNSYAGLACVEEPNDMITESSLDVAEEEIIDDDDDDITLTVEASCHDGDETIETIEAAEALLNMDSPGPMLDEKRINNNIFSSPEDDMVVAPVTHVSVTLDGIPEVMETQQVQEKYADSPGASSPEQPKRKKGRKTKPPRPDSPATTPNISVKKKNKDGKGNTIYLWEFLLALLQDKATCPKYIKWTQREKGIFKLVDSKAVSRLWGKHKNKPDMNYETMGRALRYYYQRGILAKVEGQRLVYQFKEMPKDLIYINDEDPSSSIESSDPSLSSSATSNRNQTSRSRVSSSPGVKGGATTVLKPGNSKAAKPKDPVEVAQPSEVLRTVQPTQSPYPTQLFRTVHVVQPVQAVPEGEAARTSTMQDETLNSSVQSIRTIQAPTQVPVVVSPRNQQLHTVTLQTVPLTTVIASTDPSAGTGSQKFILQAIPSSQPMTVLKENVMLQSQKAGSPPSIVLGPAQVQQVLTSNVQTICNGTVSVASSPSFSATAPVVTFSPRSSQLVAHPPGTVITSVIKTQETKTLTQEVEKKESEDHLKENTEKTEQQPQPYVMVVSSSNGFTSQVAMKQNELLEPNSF
Sequence of ETV5 (P41161 whole entry): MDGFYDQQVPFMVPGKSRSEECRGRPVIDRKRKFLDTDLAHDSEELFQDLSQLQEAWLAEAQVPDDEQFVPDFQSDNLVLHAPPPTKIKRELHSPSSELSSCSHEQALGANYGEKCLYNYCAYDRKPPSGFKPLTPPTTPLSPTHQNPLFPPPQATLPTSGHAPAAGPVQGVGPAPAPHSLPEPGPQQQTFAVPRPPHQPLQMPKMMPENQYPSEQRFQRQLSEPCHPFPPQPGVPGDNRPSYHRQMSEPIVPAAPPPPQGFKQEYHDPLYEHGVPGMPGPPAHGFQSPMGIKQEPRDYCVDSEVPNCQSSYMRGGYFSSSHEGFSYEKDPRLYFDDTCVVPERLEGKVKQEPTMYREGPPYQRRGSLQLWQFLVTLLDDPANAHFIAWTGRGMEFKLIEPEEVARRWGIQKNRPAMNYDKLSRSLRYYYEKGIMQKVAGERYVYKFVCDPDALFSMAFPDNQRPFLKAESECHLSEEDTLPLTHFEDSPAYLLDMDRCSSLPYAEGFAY
Sequence of CRX (O43186 whole entry): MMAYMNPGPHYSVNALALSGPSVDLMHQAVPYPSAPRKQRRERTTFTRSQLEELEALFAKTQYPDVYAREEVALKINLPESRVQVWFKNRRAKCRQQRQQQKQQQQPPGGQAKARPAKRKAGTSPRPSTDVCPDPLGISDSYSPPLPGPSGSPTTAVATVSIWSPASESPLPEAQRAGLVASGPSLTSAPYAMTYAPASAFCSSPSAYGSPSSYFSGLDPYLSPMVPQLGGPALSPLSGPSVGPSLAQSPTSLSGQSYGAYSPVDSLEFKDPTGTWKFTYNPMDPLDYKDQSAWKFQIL
Sequence of SPIB (Q01892 whole entry): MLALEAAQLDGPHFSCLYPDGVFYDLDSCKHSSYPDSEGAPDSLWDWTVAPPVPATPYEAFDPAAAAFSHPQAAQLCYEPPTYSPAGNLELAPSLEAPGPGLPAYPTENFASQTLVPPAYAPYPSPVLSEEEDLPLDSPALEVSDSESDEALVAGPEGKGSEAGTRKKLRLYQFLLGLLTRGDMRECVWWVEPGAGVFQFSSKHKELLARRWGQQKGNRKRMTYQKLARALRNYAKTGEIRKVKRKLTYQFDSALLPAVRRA

On to TCTCAA, for which the binding signal in the assay with FLI1 is 1.38 fold enrichment (6-mer frequency, TF over GST control); with ELK1, 1.27 fold enrichment (6-mer frequency, TF over GST control); in the assay with GABPA, 1.27 fold enrichment (6-mer frequency, TF over GST control); in the assay with ERG it was 1.28 fold enrichment (6-mer frequency, TF over GST control); with ELF1 it was 1.26 fold enrichment (6-mer frequency, TF over GST control); in the assay with EHF, 1.19 fold enrichment (6-mer frequency, TF over GST control). The binding signal was 1.22 fold enrichment (6-mer frequency, TF over GST control) in the assay with SPI1; 1.33 fold enrichment (6-mer frequency, TF over GST control) with SPIB; 1.43 fold enrichment (6-mer frequency, TF over GST control) with ELK3; 1.25 fold enrichment (6-mer frequency, TF over GST control) with FEV; 1.3 fold enrichment (6-mer frequency, TF over GST control) with ETV5; 1.33 fold enrichment (6-mer frequency, TF over GST control) with HSF1. Moreover, the binding signal in the assay with SPIC is 1.24 fold enrichment (6-mer frequency, TF over GST control); with ELF4, 1.35 fold enrichment (6-mer frequency, TF over GST control); with ELK4 it was 1.25 fold enrichment (6-mer frequency, TF over GST control); with ETV2, 1.34 fold enrichment (6-mer frequency, TF over GST control); in the assay with ELF3 it was 1.45 fold enrichment (6-mer frequency, TF over GST control); with CRX, 1.39 fold enrichment (6-mer frequency, TF over GST control). For the same sequence, the binding signal with ETV1 was 1.3 fold enrichment (6-mer frequency, TF over GST control).
